Laboratory results: PMC4336329 (PLoS ONE, 2015)
Hit rate of the full screen: of about 310,000 compounds, about 14,000 (4.5%) showed an effect of 50% or more. Effects have a minus sign here. This excerpt belongs to a sample that is enriched for strong results.

biological target: human ether-à-go-go-related gene (hERG) potassium channel (human, UniProt Q12809); assay: primary screen, population patch clamp on CHO cells stably expressing hERG; higher = less effect of the substance
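Note: peak tail current of the secondary pulse compared with the same well before compound.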

Sequence of human ether-à-go-go-related gene (hERG) potassium channel (Q12809 whole entry, looked up): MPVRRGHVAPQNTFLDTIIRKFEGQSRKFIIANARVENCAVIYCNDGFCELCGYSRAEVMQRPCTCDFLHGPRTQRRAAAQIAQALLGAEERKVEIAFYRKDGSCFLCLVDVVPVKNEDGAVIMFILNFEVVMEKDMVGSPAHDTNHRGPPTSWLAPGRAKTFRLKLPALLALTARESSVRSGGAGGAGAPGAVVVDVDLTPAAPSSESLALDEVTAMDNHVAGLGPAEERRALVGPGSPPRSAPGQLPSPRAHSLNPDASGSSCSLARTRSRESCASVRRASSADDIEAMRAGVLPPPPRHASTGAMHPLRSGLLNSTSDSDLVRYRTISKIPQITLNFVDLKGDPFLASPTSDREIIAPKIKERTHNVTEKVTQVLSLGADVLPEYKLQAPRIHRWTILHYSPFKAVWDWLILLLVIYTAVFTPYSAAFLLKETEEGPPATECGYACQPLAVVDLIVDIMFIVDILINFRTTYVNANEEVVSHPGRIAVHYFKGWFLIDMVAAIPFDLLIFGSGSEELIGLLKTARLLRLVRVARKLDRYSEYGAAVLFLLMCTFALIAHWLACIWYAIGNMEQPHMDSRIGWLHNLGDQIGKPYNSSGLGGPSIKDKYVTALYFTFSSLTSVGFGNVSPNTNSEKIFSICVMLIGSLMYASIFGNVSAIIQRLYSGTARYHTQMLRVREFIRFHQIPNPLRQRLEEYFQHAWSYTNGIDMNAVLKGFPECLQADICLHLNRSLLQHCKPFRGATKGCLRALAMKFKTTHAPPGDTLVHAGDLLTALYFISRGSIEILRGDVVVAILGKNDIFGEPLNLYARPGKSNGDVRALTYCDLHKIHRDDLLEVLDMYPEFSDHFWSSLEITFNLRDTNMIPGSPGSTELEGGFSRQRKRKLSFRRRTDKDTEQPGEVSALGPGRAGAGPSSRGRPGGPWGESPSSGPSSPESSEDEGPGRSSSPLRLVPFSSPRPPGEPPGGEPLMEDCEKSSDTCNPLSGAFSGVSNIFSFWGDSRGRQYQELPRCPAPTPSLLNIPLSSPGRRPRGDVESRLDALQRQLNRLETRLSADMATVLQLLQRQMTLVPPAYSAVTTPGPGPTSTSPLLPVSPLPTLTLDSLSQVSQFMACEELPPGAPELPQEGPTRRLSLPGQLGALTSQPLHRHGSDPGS

Row | Compound | hERG current change (%, negative = inhibition) at 10uM [%]
1 | NC(=O)COc1ccc(Cc2ncc(C(F)(F)F)cc2Cl)cc1 | -2.34
2 | COc1cc(CN2CCN(Cc3ccccc3C(F)(F)F)CC2)cc(OC)c1OC.O=C(O)C(=O)O | -8.28
3 | CC(=O)N1CCCc2ccccc21 | 15.5
4 | CCN(CC(=O)Nc1ccc(OC(F)F)cc1)C1CCCCC1 | -73.5
5 | c1ccc(-c2nn[nH]n2)nc1 | 9.49
6 | c1ccc2c(c1)Sc1ccccc1-n1cnnc1-2 | -20.3
7 | Cc1nn(Cc2ccc(Cl)cc2Cl)c(C)c1NC(=O)CCl | -60.9
8 | CCc1c(O)nc(SCC(=O)Nc2cc(C)on2)n(-c2ccccc2)c1=O | 3.39
9 | CSCC[C@H](NC(=O)[C@@H]1Cc2ccccc2CN1)C(=O)Nc1ccc2c(c1)OCCO2 | -65.5
10 | O=C(O)C(=O)O.O=C(c1ccccc1F)N1CCN(Cc2ccc3c(c2)OCO3)CC1 | 6.48
11 | O=C(O)C(=O)O.O=C(c1ccccc1)c1ccc(OCCCCN2CCCCC2)cc1 | -52.6
12 | CC(=O)Nc1ccc(Oc2ccc(NC(C)=O)c(NC(C)=O)c2)cc1 | 1.5
13 | COc1ccc(-c2cc3ccccc3n2CC(O)CN2CCCCC2)cc1.O=C(O)C(=O)O (centres unmarked) | -79.6
14 | Cc1ccc(S(=O)(=O)NCC(=O)OCC(=O)c2ccc(Cl)s2)cc1 | 1.12
15 | CCOC(=O)c1c(CSc2ccc(C)cc2)n(C)c2cc(Br)c(O)c(CN(C)C)c12.Cl.O | -54.9
16 | O=C(Nc1ccnn1C1CCN(Cc2ccccc2OC(F)F)CC1)c1cccnc1 | -12.3
17 | O=C(Nc1nnc(SCC(=O)N2CCCCC2)s1)c1cccs1 | 4.86
18 | CCCC(C)c1nnc(NC(=O)C2CC(=O)N(CCc3ccc(F)cc3)C2)s1 (centres unmarked) | -30.1
19 | Cc1ccc(NC(=O)CSc2nc(=O)n(CCCN3CCOCC3)c3c2CCCC3)cc1F | -50.2
20 | CCOc1ccc(-c2c(C(=O)N/N=C(\C)c3cccs3)nnn2-c2nonc2N)cc1 | 12.9
21 | N=c1c(S(=O)(=O)c2ccc(Cl)cc2)cc2c(=O)n3ccccc3nc2n1CC1CCCO1 (centres unmarked) | -13.3
22 | CC(=O)c1ccc(N2CCN(c3ccc(S(=O)(=O)NCCCN(C)C)cc3[N+](=O)[O-])CC2)cc1 | -18.1
23 | Cc1c(NC(=O)CN2CCN(c3ccccc3)CC2)c(=O)n(-c2ccccc2)n1C | 9.86

Row | Compound | hERG current change (%, negative = inhibition) at 10uM [%]
24 | CCOc1ccc(NC(=O)CN2CCc3ccccc3C2)cc1 | -6.01
25 | CCn1cc(S(=O)(=O)NC(C)c2cc(OC)ccc2OC)cn1 (centres unmarked) | 1.25
26 | CC(C)CNC(=S)N1CCC(c2nc(-c3ccc(F)cc3)no2)CC1 | -59.1
27 | Cl.Cn1c(C(=O)N2CCN(Cc3ccc4c(c3)OCO4)CC2)cc2sccc21 | -8.46
28 | Cc1ccc(C)c(-c2nnc(NC(=O)Cc3ccccc3)o2)c1 | 16.1
29 | Cc1c(NC(=O)Cn2cc([N+](=O)[O-])cn2)c(=O)n(-c2ccccc2)n1C | 11.7
30 | CCOCCCNC(=O)C1CCN(c2cc(C)nc3c(-c4ccc(OC)c(OC)c4)c(C)nn23)CC1 | -7.5
31 | C/C(=C1/SC(N2CCOCC2)=NC1=O)c1ccc(Br)cc1 | 14.8
32 | CCOc1ccccc1NC(=O)CCS(=O)(=O)c1ccc(OC)cc1 | -0.411
33 | O=C(CNC(=O)c1ccc(OC(F)F)cc1)Nc1cccc(S(=O)(=O)N2CCCC2)c1 | -70.3
34 | CCCCc1ccc(NC(=S)NCCN2CCOCC2)cc1 | -39
35 | COc1ccc(NC(=O)N(CCc2ccccc2)Cc2cc3c(C)cc(C)cc3[nH]c2=O)cc1 | 14
36 | O=C(c1ccc2c(=O)n3c(nc2c1)CCC3)N1CCN(S(=O)(=O)c2cccc(F)c2)CC1 | -4.8
37 | CC(C)(C)C(=O)N1CCN(c2ccc(Cl)cc2[N+](=O)[O-])CC1 | -39.3
38 | COc1cc2ncnc(NCc3ccc(C)cc3)c2cc1OC | -0.937
39 | CC(C)c1ccc(NC(=O)C2CSC3(C)CCC(=O)N23)cc1 (centres unmarked) | 2.4
40 | CCOC(=O)Nc1ccccc1C(=O)Nc1cc(C)cc(C)c1 | 28.9
41 | COc1ccccc1/C=N/NC(=O)CC(=O)NCc1ccccc1 | -2.25
42 | O=C(NCc1ccccc1)c1ccc(Cl)c(NC2=NC3CS(=O)(=O)CC3S2)c1 (centres unmarked) | -0.123
43 | COc1cccc(-c2nc(CS(=O)(=O)CC(=O)NCCc3ccc(OC)cc3OC)c(C)o2)c1 | -13
44 | CC1(C)CC(=O)C([N+](=O)[O-])=C(NCCCC(=O)O)C1.O | 15
45 | COc1ccc2c(=O)cc(-c3cccnc3)oc2c1OC | 8.9
46 | COc1cc(C(=O)OCCN2CCCCC2)ccc1O.Cl | 3.87

Row | Compound | hERG current change (%, negative = inhibition) at 10uM [%]
47 | Cc1ccc(S(=O)(=O)N2C(=O)CCC2C(=O)Nc2ccc3c(c2)OCCO3)cc1 (centres unmarked) | 10.6
48 | Cc1ccc(NC(=O)CNC(=O)c2ccco2)cc1Cl | 17
49 | O=C(/C=C/c1ccccc1[N+](=O)[O-])NCC1CCCO1 (centres unmarked) | -3.47
50 | Cc1ccc(OCCOc2cccc(Br)c2)c([N+](=O)[O-])n1 | 0.558
51 | CCN(CC(=O)NCc1ccc(F)cc1)C(=O)CCNS(=O)(=O)c1cccc(C)c1 | -51.9
52 | O=C1OCCN1CCNCc1cn(-c2ccc(F)cc2)nc1-c1ccccc1Cl | -45.2
53 | Cc1ccc2nc(-c3ccc(SCC(=O)Nc4ccc5c(c4)OCCO5)nc3)[nH]c2c1 | -5.51
54 | CCCCCn1c(=O)[nH]c2cc(C(=O)NCCN3CCCCC3C)ccc2c1=O (centres unmarked) | -15.9
55 | Cc1ccccc1N1CCN(C2CCCN(C(=O)CCC(=O)N(C)C)C2)CC1 (centres unmarked) | 9.34
56 | O=C(CNC(=O)Cc1cccc2ccccc12)NCc1ccccc1F | 14.8
57 | Cc1ccccc1CC(=O)Nc1ccc2c(C)cc(=O)oc2c1 | -15.3
58 | O=C(NN1C(=O)c2cc(Br)ccc2NC1c1ccccc1Cl)c1ccncc1 (centres unmarked) | 8.83
59 | COc1c(C)cc(C(=O)C2CCCN(Cc3cnc(N4CCOCC4)s3)C2)cc1C (centres unmarked) | -8.64
60 | O=C(NCC1CCCN(Cc2cccc(C(F)(F)F)c2)C1)c1ccc(F)cc1 (centres unmarked) | -58.2
61 | Cc1cccn2c(=O)c(C=O)c(N3CCN(C)CC3)nc12 | -0.442
62 | COc1cccc(NC(=O)C2CCN(C(=O)[C@@H]3Cc4ccccc4CN3)CC2)c1 | -48.1
63 | O=C(O)C(=O)O.c1ccc(Cc2ccc(OCCCNC3CCCC3)cc2)cc1 | -58.9
64 | Br.COc1cccc(C(=O)Cn2c(=N)n(C)c3ccccc32)c1 | -27.2
65 | CCOc1ccc(NC(=O)C2CCCN(c3c(CC)c(C)nc4ncnn34)C2)cc1 (centres unmarked) | -65.8
66 | CC(C)CN1C=C2C(=O)C(C)(OC(=O)CCc3ccccc3)C(=O)C=C2C=C1c1ccc(C#N)cc1 (centres unmarked) | -26.9
67 | O=C(c1ccccc1F)N1CCN(c2ccc([N+](=O)[O-])c(N3CCOCC3)c2)CC1 | 14.2
68 | COc1cc(NC(=O)CSc2c3c(nc4ccccc24)CCC3)cc(OC)c1OC | -7.51
69 | O=C(O)c1ccc(NS(=O)(=O)c2ccc(C(=O)Nc3ccccc3)cc2)cc1 | -8.65

Row | Compound | hERG current change (%, negative = inhibition) at 10uM [%]
70 | Cc1ccc(N2CC(C(=O)Nc3ccccc3C(=O)NC3CCCCC3)CC2=O)cc1 (centres unmarked) | -5.81
71 | CCOc1ccc(/C(O)=C2/C(=O)C(=O)N(c3ncccn3)C2c2ccccc2)cc1 (centres unmarked) | -4.75
72 | Cc1ccc(/C=N/Nc2cc(C)nc(NCc3ccccc3)n2)cc1 | -6.03
73 | Cc1ccc(-c2cc(=O)c3ccccc3[nH]2)cc1 | 13.6
74 | Cn1c(CSCc2ccc(Cl)cc2)nnc1SCC(=O)Nc1nc2ccccc2s1 | 9.45
75 | COCc1ccc(CN2CCc3c([nH]c4ccccc34)C2C(C)(C)C)o1 (centres unmarked) | 7.25
76 | CCN(CC)c1ccc(/C=C/c2ccc3ccc(OC)cc3[n+]2CC)cc1.[I-] | -82
77 | NC(=O)c1ccsc1NC(=O)COC(=O)c1ccc(Cl)cc1 | -5.38
78 | O=C(CNS(=O)(=O)c1ccccc1)N1CCN(Cc2ccccc2)CC1 | 5.89
79 | CCN(CC)c1ccc(NC(=O)c2cnc3ccccn3c2=O)c(C)c1 | 4.51
80 | O=C1CS/C(=N/N=C/c2ccccc2)N1c1ccc(O)cc1 | 17.6
81 | Cc1ccc(C)c(-c2cc(C(=O)Nc3cccnc3)c3ccccc3n2)c1 | -61
82 | O=C(CSc1nc(=O)n(CCCN2CCOCC2)c2c1CCCC2)Nc1ccc(F)cc1F | -22.6
83 | Cc1ccc2c(Cl)cc(Cl)c(OCc3c(C)noc3C)c2n1 | 8.92
84 | Cc1ccc(C(=O)NCC(=O)OCCOc2cccc(Cl)c2)cc1 | -7.72
85 | CCOC(=O)c1sc(NC(=O)CCN2CC(C)OC(C)C2)c(C(=O)OCC)c1C.O=C(O)C(=O)O (centres unmarked) | 13.9
86 | O=[N+]([O-])c1cccc(C(=Nc2cccc(Cl)c2)NO)c1 | -20
87 | Cc1ccc(S(=O)(=O)N2CCN(CC(=O)N/N=C\c3ccc(Cl)c([N+](=O)[O-])c3)CC2)cc1 | -30.8
88 | CCOc1ccc(C(=O)N2CCC(C(=O)c3ccc4c(c3)OCCO4)CC2)cc1 | -75.7
89 | O=C(O)c1cnc(-c2ccccc2)nc1Sc1cccc(Cl)c1 | 26.7
90 | O=[N+]([O-])c1ccc(-n2cnc3ccccc32)c([N+](=O)[O-])c1 | -57.8
91 | O=[N+]([O-])c1ccc(NCCNS(=O)(=O)c2ccccc2)cc1 | -38.9
92 | Cc1cccc(S(=O)(=O)Nc2ccc(-c3ccc4nncn4n3)cc2)c1 | -123
